Assay results taken from PubChem BioAssay AID720566 (Broad Institute, 2013).
Results with a measured potency or affinity are listed apart. The source made the active and inactive calls.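 Rule for the calls: active = in all runs, an absorbance decrease of 25% or more of the average positive control decrease; inconclusive = runs conflict, with both active and inactive results; inactive = all runs inactive, opposite-direction effects included.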

These compounds were tested against Protein disulfide-isomerase A6 (Homo sapiens) (UniProt Q15084) (assay: reduced insulin turbidity driven by ERp5 (PDIA6) – biochemical, absorbance 650 nm, cherry-picked samples, dose response (AID 720566;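 note: negative values mean less insulin aggregation so ERp5 inhibition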)). Conditions: Recombinant ERp5 insulin aggregation; series mostly up to 35 µM.
Sequence of Protein disulfide-isomerase A6 (Homo sapiens) (Q15084 whole entry, looked up): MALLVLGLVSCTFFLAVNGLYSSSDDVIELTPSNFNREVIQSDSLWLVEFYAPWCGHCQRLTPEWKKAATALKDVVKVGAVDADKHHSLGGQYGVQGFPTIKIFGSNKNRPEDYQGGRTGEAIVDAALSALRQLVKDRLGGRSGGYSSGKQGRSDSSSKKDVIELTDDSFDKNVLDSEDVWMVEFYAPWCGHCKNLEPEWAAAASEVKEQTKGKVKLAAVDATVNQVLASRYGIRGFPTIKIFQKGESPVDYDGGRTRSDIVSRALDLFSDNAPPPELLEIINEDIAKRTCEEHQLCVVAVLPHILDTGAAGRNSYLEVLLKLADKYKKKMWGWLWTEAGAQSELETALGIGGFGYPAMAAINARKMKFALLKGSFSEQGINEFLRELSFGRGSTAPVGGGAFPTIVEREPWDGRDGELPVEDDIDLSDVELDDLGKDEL

outcome, inactive:
Cc1cccc(Oc2ccc(NS(=O)(=O)c3ccc(C)c(C(=O)O)c3)cc2)c1
O=C(COC(=O)CCc1nc2ccccc2c(=O)[nH]1)Nc1c(Cl)cccc1C(F)(F)F
O=C(Nc1ccncc1)C1CC(=O)N(c2ccccc2)C1 (stereo not drawn)
